Assay results published in PubChem BioAssay AID2732 (Emory University Molecular Libraries Screening Center, 2010).
Where “and” joins values, the source holds several entries; their conditions need not be identical. Equal values may be shown once. In all, about 220,000 compounds went through this assay and about 8,200 (3.7%) were called active. This is one part of a sample in which actives are shown more often than they occur.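 The calls were made as follows: active = compounds that reduced the stress-induced luciferase reporter signal by more than about 70% of percent inhibition (limit read from the data); inactive = the rest.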

Assay: blockers of ER-stress CHOP reporter expression – cell-based, unfolded protein response, luciferase reporter, primary screen (AID 2732);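 also: 0% = tunicamycin plus vehicle and 100% = wells without tunicamycin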
Conditions: CHO-K1 CHOP-promoter luciferase, tunicamycin-induced, 15-18 h; at 10 µM; hits give high values

| SMILES | inhibition |
| --- | --- |
| COc1ccc(Br)c2c1C(=O)CC2 | 10.2% (inactive) |
| CC1CCN(C(=O)c2ccc(CSc3ccc(Cl)cc3)cc2)CC1 | 80.3% (active) |
| COc1cc2c(cc1OC)C(/C=C/c1ccco1)=NCC2 | 1.07% (inactive) |
| CCCCCCn1c(SCC(=O)c2ccccc2)nc2c1c(=O)[nH]c(=O)n2C | -4.27% (inactive) |
| COc1ccc(C)cc1-n1nnnc1SCc1nc2ccccc2c(=O)[nH]1 | 12.6% (inactive) |
| Cc1ccccc1NC(=O)Cc1nnc(SCC(=O)N2CCN(c3ccccc3)CC2)n1C | 26.1% (inactive) |
| O=C(Nc1nnc(-c2ccco2)o1)c1ccc(S(=O)(=O)N2CCOCC2)cc1 | 13.2% (inactive) |
| O=C(NCC1CCCO1)c1cc(-c2ccccc2)nc2ccccc12 (stereo not given) | 1.14% (inactive) |
| Clc1ccc2nc(-c3ccccc3)nc(C(Cl)Cl)c2c1 | 75.6% (active) |
| Cc1cc(C(=O)NCCc2ccc(Cl)cc2)n(-c2ccccc2)n1 | 16.9% (inactive) |
| CCCCNC(=O)OCCSCCS(=O)(=O)c1ccc(Cl)cc1 | 8.82% (inactive) |
| CC(C)Cn1c(N)c(C(=O)NCc2cccs2)c2nc3ccccc3nc21 | 89% (active) |
| O=C(Nc1ccc(S(=O)(=O)Nc2nccs2)cc1)c1cccc(S(=O)(=O)N2CCOCC2)c1 | -32.6% (inactive) |
| O=C(CN1CCCCC1)Nc1ccccc1Cl | 10.1% (inactive) |
| COc1ccc(CCNC(=O)/C(C#N)=C2\N=C(NC(=O)c3cccs3)c3ccccc32)cc1 | 81.3% (active) |
| Cc1ccc(Nc2nc(N)nc(CSc3nnc(C)s3)n2)cc1 | -43.6% (inactive) |
| Cn1c(=O)c2c(nc(NCc3ccccc3)n2CC(N)=O)n(C)c1=O | 9.77% (inactive) |
| c1ccc(-c2ccnc3nc(-n4cccc4)nn23)cc1 | 7.91% (inactive) |
| CC(CO)(CO)NC(=O)c1ccc(=O)[nH]n1 | 0.5% (inactive) |
| S=C(NNC(=S)NC1CC2C=CC1C2)NC1CC2C=CC1C2 (stereo not given) | 9.31% (inactive) |

| SMILES | inhibition |
| --- | --- |
| O=[N+]([O-])c1cc(S(=O)(=O)CCCN2CCOCC2)ccc1F | 97.8% (active) |
| CC1(C)C=C2[C@H]3CC[C@@H]4[C@@]5(C)CCC(=O)C(C)(C)[C@@H]5CC[C@@]4(C)[C@]3(C)CC[C@@]2(C(=O)O)CC1 | 95% (active) |
| COC(=O)C1=C(N)Oc2cc(C)[nH]c(=O)c2C1c1ccc(Cl)cc1 (stereo not given) | -8.98% (inactive) |
| CCCc1nc(-c2cc3cc(C)ccc3[nH]c2=O)no1 | 14.6% (inactive) |
| CC[C@@H](C)[C@@H](C(=O)N1CCN(C(=O)OC(C)(C)C)CC1)n1cc(CCC(=O)O)nn1 | -7.63% (inactive) |
| O=C(O)C(F)(F)C(NCc1ccccc1)c1ccccc1 (stereo not given) | -11.7% (inactive) |
| NC(=O)C1CCN(Cc2nc3c(Br)cc(Br)cc3c(=O)[nH]2)CC1 | 13.6% (inactive) |
| CC(=O)c1ccc(S(=O)(=O)N2CCN(C(=O)/C=C/c3ccc4ccccc4n3)CC2)cc1 | 60% (inactive) |
| O=C(Nc1ccccc1C(F)(F)F)c1cc(-c2ccc(O)cc2)on1 | 105% (active) |
| CCOC(=O)C1CCN(C(=O)Nc2ccc(C)c(Cl)c2)CC1 | 1.94% (inactive) |
| Cc1cccc(C(=O)NNC(=O)c2cccc([N+](=O)[O-])c2)c1 | 3.14% (inactive) |
| Cc1ccc(C(=O)NC(=S)Nc2ccc3[nH]c(=O)[nH]c3c2)cc1C | 1.63% (inactive) |
| O=C(Nc1ccc(N2CCN(C(=O)c3ccccc3)CC2)c(Cl)c1)c1ncn[nH]1 | 37.5% (inactive) |
| COc1ccc(Cc2cc(-c3ccc(F)cc3)n[nH]c2=O)cc1 | 15.3% (inactive) |
| COc1ccccc1C(c1nnnn1C(C)(C)C)N1CCN(Cc2ccccc2)CC1 (stereo not given) | -9.46% (inactive) |
| O=C(Nc1ccc(S(=O)(=O)N2CCOCC2)cc1)c1ccc2ncsc2c1 | 2.87% (inactive) |
| CCCCNC(=O)CCn1c(=S)[nH]c2cc3c(cc2c1=O)OCO3 | 55% (inactive) |
| Cn1nccc1NC(=O)Nc1ccc(OC(F)(F)F)cc1 | 0.64% (inactive) |
| O=C(Nc1nc2c(F)cc(F)cc2s1)C1COc2ccccc2O1 (stereo not given) | 17.5% (inactive) |
| O=C(N/N=C\c1cc(Br)c(Br)o1)C1COc2ccccc2O1 (stereo not given) | 6.22% (inactive) |

| SMILES | inhibition |
| --- | --- |
| O=C(NCCCN1CCOCC1)c1ccc([N+](=O)[O-])cc1[N+](=O)[O-] | -3.24% (inactive) |
| O=C(NC1C2CC3CC(C2)CC1C3)c1ccc(N2CCNCC2)c([N+](=O)[O-])c1 (stereo not given) | -22.1% (inactive) |
| Oc1ccc(/C=N/N(Cc2ccccc2)c2ccccc2)cc1 | 97.5% (active) |
| O=C(Nc1nnc(COc2ccccc2)s1)Nc1ccccc1F | 96.7% (active) |
| Cc1ccc(C(=O)C[n+]2cc(-c3ccccc3)n3c2CCCCC3)cc1 | -15.7% (inactive) and 24.3% (inactive) |
| Cc1ccc(-c2nnc(-c3ccc(NC(=O)c4cccs4)cc3)o2)cc1 | 89% (active) |
| Cc1ccc(-n2nc3cc(Cl)c(NC(=O)c4ccco4)cc3n2)cc1 | -26.1% (inactive) |
| Cc1noc(C)c1CSCC(=O)Nc1nc2ccc(Oc3ccccc3)cc2s1 | 80.2% (active) |
| CCOC(=O)Cn1c(=O)oc2cc(S(=O)(=O)NCC3CCCO3)ccc21 (stereo not given) | 22.5% (inactive) |
| CCOC(=O)/C(C#N)=C/c1ccc(OCC(=O)Nc2ccccc2)c(OC)c1 | 77.3% (active) |
| Cc1cc(NC(=O)/C=C/C(=O)N(c2ccccc2C)C(C(=O)NC2CCCC2)c2ccc(F)cc2)no1 (stereo not given) | 87.6% (active) |
| CCOC(=O)C1=C(CSc2nccn2C)NC(=O)NC1c1ccc(OC)cc1 (stereo not given) | 34.2% (inactive) |
| CC(NC(=O)C(C)(C)C)C(c1cccs1)N1CCN(Cc2ccccc2)CC1 (stereo not given) | -20.7% (inactive) |
| COC(=O)c1c(C)[nH]c(C(=O)/C=C/c2ccc(Cl)cc2)c1C | 85% (active) |
| COc1ccc(NC2=CC(=S)NC(C)(C)C2)cc1 | 0.78% (inactive) |
| COc1ccc(C(C(=O)NC(C)(C)C)N(C(=O)Cn2nnc3ccccc32)c2ccc(C(C)=O)cc2)cc1O (stereo not given) | -13.6% (inactive) |
| COc1ccc(CCNCC(O)Cn2ccc3ccccc32)cc1OC (stereo not given) | 7.33% (inactive) |
| CCOC(=O)c1oc2c(CN3CCN(C)CC3)c(O)ccc2c(=O)c1-c1ccc(Br)cc1 | -10.9% (inactive) |
| NS(=O)(=O)c1ccc(CNC(=O)c2cnccn2)cc1 | -3.79% (inactive) |
| CC1Cc2ccccc2N1CC(=O)Nc1ccc(S(N)(=O)=O)cc1 (stereo not given) | -11.8% (inactive) |
